As usually defined, the AC50 is the concentration at which the activity in the assay is half-maximal.

Results filed as inconclusive are left out. Active and inactive are the calls of the source. The calls were made as follows: active = hit-call score of the fitted dose curve at least 0.9, where 1 is the maximum; inconclusive = response in the unintended direction; inactive = score below 0.9.

This experiment concerns Japanese medaka Retinoid X Receptor beta (RXRb), gene 100125505. Nature of the experiment: ATG_jmRXRb_EcoTox2: Attagene TRANS-FACTORIAL EcoTox-2 HepG2 Assay for Japanese medaka Retinoid X Receptor beta (RXRb). On the procedure:
ATG_EcoTox2 is a cell-based, multiplexed assay created by modifying the existing Attagene TRANS-FACTORIAL system to include a panel of nuclear receptors from some or all the following species: human (Homo sapiens), african clawed frog (Xenopus laevis), rainbow trout (Oncorhynchus mykiss), japanese medaka (Oryzias latipes), and zebrafish (Danio rerio). The ECOTOX2-FACTORIAL format uses HepG2, a human liver cell line, with measurements taken at 24 hours after chemical dosing in a 24-well plate. ATG_jmRXRb_EcoTox2 is one of 29 assay components calculated in the ATG_EcoTox2 assay. It is designed to make measurements of mRNA induction, a form of inducible reporter, as detected with fluorescence intensity signals by Reverse transcription polymerase chain reaction (RT-PCR) and Capillary electrophoresis technology.The assay endpoint ATG_jmRXRb_EcoTox2 was analyzed in the positive analysis fitting direction relative to DMSO as the negative control and baseline of activity. Using a type of inducible reporter, measures of mRNA for gain-of-signal activity can be used to understand the reporter gene at the transcription factor-level as they relate to the gene RXRb. Furthermore, this assay endpoint can be referred to as a primary readout, because this assay has produced multiple assay endpoints where this one serves a reporter gene function. To generalize the intended target to other relatable targets, this assay endpoint is annotated to the nuclear receptor intended target family, where the subfamily is non-steroidal.
Human liver HepG2 cells are transiently transfected with multiple reporter transcription units (MRTUs) in 6-well plates using FuGene 6 reagent (Roche; 3 ml FuGene/1 mg DNA). The MRTU constructs are regulated by a cis-regulating element (promoter). Each RTU expresses a GAL4-UAS that regulates the transcription of a nearby target reporter gene sequence. A major difference between the CIS and TRANS system is that in CIS activities of endogenous TFs are measured, whereas the TRANS assay evaluates changes in activities of exogenous, chimeric NR-Gal4 proteins. […] At the end of 24 hour incubation, total RNA was isolated using TriZol reagent (Invitrogen). The isolated RNA is then reverse-transcribed using oligo(dT) primer and Mo-MLV reverse transcriptase (Invitrogen) with DNAse I (Ambion) treatment for 30 min. The one-tenth of the produced cDNA was amplified by PCR using Taq DNA polymerase (Invitrogen) and two reporter sequence-specific primers. The PCR products were fluorescently labeled by primer extension with 6-arboxyfluorescein (6-FAM) 5'-labeled reporter sequence-specific primer (2 min at 95 C, 20 s at 68 C and 10 min at 72 C) and these products were digested with 5U of HpaI (New England Biolabs) for 2h at 37 C. The fragments were purified using Qiaquick PCR columns (Qiagen), analyzed on an ABI 3130xL genetic analyzer (Applied Biosystems) with peak positions identified by using a set of X-rhodamine (ROX)-labeled MapMarker1000 molecular weight standards (BioVentures). The raw capillary electrophoresis data was processed using Attagraph software (Attagene).
On to `Cc1ccc(C)c(OCCCC(C)(C)C(=O)O)c1`, for which the AC50 was 50 µM (active).

With `C=C(c1ccc(C(=O)O)cc1)c1cc2c(cc1C)C(C)(C)CCC2(C)C`, the AC50 was 0.00302 µM (active).

As to `C[C@@H]1C[C@H]2[C@@H]3CCC4=CC(=O)C=C[C@]4(C)[C@@]3(F)[C@@H](O)C[C@]2(C)[C@@]1(O)C(=O)COP(=O)(O)O`, the compound was classed as inactive.

As for `CC(C)(Oc1ccc(Cl)cc1)C(=O)O`, the compound was called inactive.

Take `Cc1cccc(Nc2cc(Cl)nc(SCC(=O)O)n2)c1C`: the AC50 was 27.4 µM (active).

Turning to `CN(CCOc1ccc(CC2SC(=O)NC2=O)cc1)c1ccccn1` (stereo not given), the AC50 was 12.9 µM (active).

Take `CC(C)(Oc1ccc(CCNC(=O)c2ccc(Cl)cc2)cc1)C(=O)O`: the compound was classed as inactive.

As for `Cc1nc(-c2ccc(C(F)(F)F)cc2)sc1C(=O)NCc1ccc(OC(C)(C)C(=O)O)cc1`, the result was inactive.

For `CC(c1cc2ccccc2s1)N(O)C(N)=O` (stereo not given), the outcome was inactive.

With `CC(C)(Oc1ccc(C2CC2(Cl)Cl)cc1)C(=O)O` (stereo not given), the outcome was inactive.

These data come from PubChem BioAssay AID2284381 (EPA ToxCast).
